# Assay results: PubChem BioAssay AID1508600 (Functional Genomics Laboratory (NCATS/FGL), 2020)
# About 3,700 (7%) of roughly 53,000 sequences were called active. This excerpt belongs to a sample that is enriched for actives. A number with no mark means an inactive call.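 The calls were made as follows: active = gene knockdowns whose robust z-score for IL-1 alpha signal is at least 2 or at most -2, so actives lie on both sides; inactive = the rest.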
# Test: Components of the Cytosolic LPS Sensing Pathway: Gene Identification via Genome-wide siRNA Screen;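 also: robust z of the log signal after scaling to non-targeting control siRNA wells of the plate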
# Settings: RAW264.7 macrophages, IL-1a HTRF, actives lie on both sides, screened at 100 nM (by protocol), cells primed 5 h with Pam3CSK4 first
# Procedure, shortened: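 Read-out: IL-1a HTRF on supernatant, divided by plate negative-control median ×100, log-transformed and converted to robust z-score. Cells were RAW264.7 given 100 nM siRNA, Pam3CSK4-primed 5 hours, then LipidA-transfected 24 hour.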
row,Sequence,z-score
1,GGAUAUUCACUUUCAUAUGTT against Gulp1,1.25
2,GCUAUGUCAUGGUUGGAACTT against Bag6,0.597
3,GGAGCAGAAAGAAAUUUCCTT against Gpa33,0.48
4,CCCAACAAUGCUGCACAUGTT against H1f8,0.157
5,GCCUGGAGACUACAUAUCCTT against Cdc20,-2.09 (active)
6,CCUUAACAUGUUUCAUCUATT against Sap30,0.584
7,GCGGUCACACCAAAAGUCATT against Olfr1466,-1.56
8,CGAGUAUCCCGUCAAGUUGTT against 6820408C15Rik,-0.699
9,CCCAAAAGUUUUUACAGCUTT against Ttpa,0.0745
10,GGACAAUGAAGGAAUUGAUTT against Mdm4,-0.579
11,GGCUAUGCAAGUGGAGAGCTT against Nfat5,-0.311
12,GGCGACAUAUUUUUCAAACTT against Fmn1,-0.506
13,GGGACUAAUGUUUUGCCUATT against Krt16,-2.62 (active)
14,CCUUAAAAACUCGAGUAAATT against Gla,0.384
15,GGAAAUCUGAAGAAUCAAGTT against Zup1,-0.621
16,GGCCACUGACCAUGAAGAATT against Gata2,-0.289
17,CCUAAGAACCCUGAUCCUATT against A030005L19Rik,1.08
18,GCUCUACCGUUAAGUUAUUTT against Eif4e2,0.499
19,GCAUUUGAUGAAGACUCGATT against Barx2,0.467
20,GGUGUUACAUAUGAGGAAUTT against Ociad1,1.61
21,GCAAGCUGAGCAUUGAUGATT against Csk,0.0106
22,GGCCAAGUUCCUUUGCAUATT against Lacc1,0.274
23,GGUGAUGUAUUAUUAUCCATT against Defb12,0.277

row,Sequence,z-score
1,GCAGGUUAUGGUCAUAUUUTT against Zfp646,0.583
2,GGAAGAUCUGAAGUCAAUCTT against Mvk,-1.08
3,GCGGAAGUCGACCUUUGAUTT against Cd164,-0.238
4,GGCUUUGGAAUGAGAGCUUTT against Dynlrb1,-2.07 (active)
5,UACCAGAAGUACCUGUCCCTT against Lbx1,3.33 (active)
6,GGUAUUAAGUUCCUGUAAUTT against Ahcyl2,-1.62
7,GGCUCCUGGUUCUACAUCCTT against Itpr2,-2.54 (active)
8,GGAAGAAAAACAGAGGAGATT against Cts7,-0.877
9,GGAGAUGAAGUGGACAGACTT against Anapc13,1.02
10,GUUUCUCGAAGAGCAUCCUTT against Cyb5a,0.732
11,GCCGUUAGAAACAAAGUCGTT against Taf3,-2.48 (active)
12,CCCUGGACUAAGGAUCACCTT against Cops5,-1.2
13,CGUUUGUUACUCUUCAGCUTT against Olfr1461,-1.07
14,GGCAUAUAUACAUGCCUGCTT against Vmn1r215,0.833
15,CGAUGCUAGAGAUUAAUCATT against Rdh10,-0.0597
16,GCGCUUCCAAUAACAAAAATT against 1700123L14Rik,-2.19 (active)
17,GGAAUAAUCAAGCUAGGGATT against Satb2,-2.2 (active)
18,GGUGUUGGAUCAUGAUGUUTT against Nf2,-2.14 (active)
19,CCCUCGGUGCCUAAUAAAUTT against Hsd17b10,-0.0731
20,CCUCCAGAUAAGAAUGUGCTT against Fnip1,-1.34
21,GCAGCAUAGAGACUAAAUCTT against Usp17la,0.604
22,GGCCCAUUACUUGUUGACUTT against Fanci,0.378
23,GGUAUGAAACCGUAUAAAUTT against Zfp60,0.00529

row,Sequence,z-score
1,GGAUACAAAUGAAAGCUUATT against Zfp354b,-0.307
2,GGAGACAGAAAGAGAAAAGTT against Pou3f2,-0.578
3,CGGAUAACAAAAGUAGCAATT against Trp53rka,0.276
4,AGAACGGAACCAUAGGGAATT against Cmc2,-0.897
5,GGAGAACAAGAUCCUGGAGTT against Ccdc39,1.73
6,GGAGUGCAGUCACUAUUUGTT against Il2rg,-0.0154
7,GGAACAGAAAACCAUAUAATT against Snx29,-2.54 (active)
8,GGCCAAACUAAUGUUUUUCTT against Prox2,-0.594
9,GGAGAAGGAUGGAGUGUUUTT against Brms1l,1.8
10,GGUGCUCAUGCAGGUCCAUTT against Slc25a25,-0.356
11,GUCUUCCCUCAUCCUUUGATT against Cox8a,0.902
12,CCUGCUCAACGGAGACCAUTT against Hmx3,3.47 (active)
13,GCUUAAAAGUGAAGUCUUGTT against Tmem203,-0.615
14,GACAAAACAAUUUCCUAUGTT against Olfr805,-0.318
15,GGAGAUAACACCGUUACUUTT against Olfr769,0.766
16,GGAAGAUAAUAUCCUUUGGTT against Olfr734,-1.02
17,GGAAUUCCUUCACAUCUGGTT against Tc2n,0.4
18,GGGCUUUCCUCAAGGUAGUTT against Olfr62,-1.39
19,GGAGCAAAUGAUCAAUAAATT against Serpina3b,-0.364
20,GGCUGCUCGAAUCAGUCAUTT against Slc27a3,0.237
21,GCAAAUGUAUUAUGUCCUUTT against Gm5478,0.0907
22,GGGAGUAGAGAUCAAAGGCTT against Cfb,-0.0723
23,GGAACACAAUAGUACAUACTT against Slc2a4,3.98 (active)
